Experimental data reported in the supplement of paper PMC10849652.
About 7,900 targets were measured; listed, in parts, are those with a hit and a random draw of the rest. About 0.6% of all pairs of compound and target were hits.

Legend:
Experiment in all cases: log2 fold change, soluble protein after heating vs DMSO (PISA); higher = thermal stabilisation; K562 cells, 10 uM, 30 min; active = over 0.2 and 3.5 SD of the protein, either way, in both replicates (recomputed)
[1] = compound: CC1=C(C=C(C=C1)NC(=O)C2=CC(=CC=C2)C(C)(C)C#N)NC3=CC4=C(C=C3)N=CN(C4=O)C
How it was run: (§1)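 For each measurement, 10 μM compound was applied for 30 min to K562 cells at 2×10^6 cells/mL. Aliquots were heated for 3 min across 48°C-58°C, pooled, and extracted in PBS with 0.5% NP-40 at 4°C; the supernatant after 21,000xg for 90 min was soluble protein. This was quantified by TMTpro 16plex LC-MS/MS with channel sums equalised, and thermal stability was reported relative to control samples from duplicates, on a log2 fold-change scale.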

[2] = compound: CC1=C(C=C(C=C1)NC(=O)C2=CC(=CC=C2)N(C)C)NC(=O)C3=CC=C(C=C3)O
How it was run: as §1

[3] = compound: CC1=CC=C(C=C1)SC2=C3C=C(SC3=CN=C2)C(=O)N
How it was run: as §1

[4] = compound: CC1=NC(=CC=C1)C2=C(N=C(N2)C(C)(C)C)C3=CC4=NC=CN=C4C=C3
How it was run: as §1

Nexturastat A = compound: CCCCN(Cc1ccc(C(=O)NO)cc1)C(=O)Nc1ccccc1 [Nexturastat A]
How it was run: as §1

vemurafenib = compound: CCCS(=O)(=O)Nc1ccc(F)c(C(=O)c2c[nH]c3ncc(-c4ccc(Cl)cc4)cc23)c1F [vemurafenib]
How it was run: as §1

[5] = compound: CCCS(=O)(=O)Nc1ccc(F)c(C(=O)c2c[nH]c3ncc(Cl)cc23)c1F
How it was run: as §1

[6] = compound: CCCc1cc(C)[nH]c(=O)c1CNC(=O)c1cc(-c2ccnc(N3CCN(C)CC3)c2)cc2c1cnn2C(C)C
How it was run: as §1

givinostat = compound: CCN(CC)Cc1ccc2cc(COC(=O)Nc3ccc(C(=O)NO)cc3)ccc2c1 [givinostat]
How it was run: as §1

barasertib = compound: CCN(CCCOc1ccc2c(Nc3cc(CC(=O)Nc4cccc(F)c4)[nH]n3)ncnc2c1)CCOP(=O)(O)O [barasertib]
How it was run: as §1

[7] = compound: CC[C@@H]1C(=O)N(C)c2cnc(Nc3ccc(C(=O)NC4CCN(C)CC4)cc3OC)nc2N1C1CCCC1
How it was run: as §1

volasertib = compound: CC[C@@H]1C(=O)N(C)c2cnc(Nc3ccc(C(=O)N[C@H]4CC[C@H](N5CCN(CC6CC6)CC5)CC4)cc3OC)nc2N1C(C)C [volasertib]
How it was run: as §1

[8] = compound: CC[C@H](C)N1C=C(C2=C(C=C(C=C21)C3=CN=C(C=C3)N4CCNCC4)C(=O)NCC5=C(C=C(NC5=O)C)C)C
How it was run: as §1

epoxomicin = compound: CC[C@H](C)[C@@H](C(=O)N[C@@H]([C@@H](C)O)C(=O)N[C@@H](CC(C)C)C(=O)[C@]1(CO1)C)NC(=O)[C@H]([C@@H](C)CC)N(C)C(=O)C [epoxomicin]
How it was run: as §1

[9] = compound: CCn1c(C(=O)N(C2CC2)C2CC2)cc2c3c(ncn3C)c(Nc3cc(C)n(C)n3)nc21
How it was run: as §1

[10] = compound: CCn1cc(-c2ccnc3[nH]c(-c4cccc(CN(C)C)c4)cc23)c(-c2ccc(NC(=O)N(C)C)cc2)n1
How it was run: as §1

[11] = compound: CN(C)CC(=O)Nc1ccc2[nH]c(=O)c3ccccc3c2c1
How it was run: as §1

rosiglitazone = compound: CN(CCOC1=CC=C(C=C1)C[C@H]2C(=O)NC(=O)S2)C3=CC=CC=N3 (racemic) [rosiglitazone]
How it was run: as §1

[12] = compound: CN1C2=C(C3=C1C(=O)N(N=C3)CC4=CC(=CC=C4)N)SC(=C2)S(=O)C
How it was run: as §1

[13] = compound: CN1CCC(CNc2ccc3ncc(-c4cccc(OC(F)(F)F)c4)n3n2)CC1
How it was run: as §1

Measured: log2 fold change

RAB33B (UniProt Q9H082)
Chain of UniProt Q9H082 (Q9H082 whole entry, looked up): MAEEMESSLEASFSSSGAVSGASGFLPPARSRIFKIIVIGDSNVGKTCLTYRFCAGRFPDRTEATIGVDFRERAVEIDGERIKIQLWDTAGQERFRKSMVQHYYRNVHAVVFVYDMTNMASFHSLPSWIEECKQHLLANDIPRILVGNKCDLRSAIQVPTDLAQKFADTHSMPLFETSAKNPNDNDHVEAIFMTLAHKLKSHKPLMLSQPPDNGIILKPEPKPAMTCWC
inactive: [1] -0.028 | [2] -0.026 | [3] -0.028 | [4] -0.071 | Nexturastat A -0.004 | vemurafenib -0.083 | [5] -0.038 | [6] -0.065 | givinostat -0.012 | barasertib 0.031 | [7] -0.016 | volasertib -0.014 | [8] -0.04 | epoxomicin -0.009 | [9] -0.005 | [10] 0.09 | [11] -0.031 | rosiglitazone 0.033 | [12] -0.067 | [13] -0.006

SCD (UniProt O00767)
Chain of UniProt O00767 (O00767 whole entry, looked up): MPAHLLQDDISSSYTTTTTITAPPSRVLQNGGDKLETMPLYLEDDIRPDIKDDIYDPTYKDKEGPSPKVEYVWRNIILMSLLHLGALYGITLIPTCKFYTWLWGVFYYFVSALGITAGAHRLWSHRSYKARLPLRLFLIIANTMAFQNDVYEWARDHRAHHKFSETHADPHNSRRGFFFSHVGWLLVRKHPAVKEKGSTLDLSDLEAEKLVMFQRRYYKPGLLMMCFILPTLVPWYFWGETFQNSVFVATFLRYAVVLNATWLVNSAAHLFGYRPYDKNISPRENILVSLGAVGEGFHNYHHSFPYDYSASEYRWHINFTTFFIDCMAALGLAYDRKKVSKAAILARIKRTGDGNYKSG
active: givinostat -0.457
inactive: [1] -0.076 | [2] 0.037 | [3] 0.038 | [4] 0.078 | Nexturastat A -0.121 | vemurafenib 0.022 | [5] -0.053 | [6] -0.021 | barasertib 0.003 | [7] 0 | volasertib 0.009 | [8] -0.063 | epoxomicin 0.109 | [9] 0.103 | [10] 0.036 | [11] 0.008 | rosiglitazone -0.023 | [12] 0.025 | [13] 0.095

RRS1 (UniProt Q15050)
Chain of UniProt Q15050 (Q15050 whole entry, looked up): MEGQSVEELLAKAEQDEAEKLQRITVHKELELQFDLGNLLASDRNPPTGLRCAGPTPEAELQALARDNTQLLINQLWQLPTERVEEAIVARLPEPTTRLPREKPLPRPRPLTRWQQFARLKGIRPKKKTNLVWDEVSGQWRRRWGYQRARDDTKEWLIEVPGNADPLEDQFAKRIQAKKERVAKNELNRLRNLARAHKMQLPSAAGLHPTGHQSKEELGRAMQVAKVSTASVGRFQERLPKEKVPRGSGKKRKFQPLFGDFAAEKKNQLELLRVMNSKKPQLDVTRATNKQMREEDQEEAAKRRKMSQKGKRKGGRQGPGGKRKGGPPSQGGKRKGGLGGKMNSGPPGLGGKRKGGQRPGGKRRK
inactive: [1] 0.024 | [2] 0.021 | [3] -0.043 | [4] -0.163 | Nexturastat A 0.31 | vemurafenib -0.174 | [5] -0.03 | [6] 0.104 | givinostat 0.093 | barasertib -0.101 | [7] 0.291 | volasertib 0.286 | [8] 0.023 | epoxomicin -0.381 | [9] 0.051 | [10] 0.143 | [11] -0.029 | rosiglitazone -0.147 | [12] 0.28 | [13] 0.268

SDHAF2 (UniProt Q9NX18)
Chain of UniProt Q9NX18 (Q9NX18 whole entry, looked up): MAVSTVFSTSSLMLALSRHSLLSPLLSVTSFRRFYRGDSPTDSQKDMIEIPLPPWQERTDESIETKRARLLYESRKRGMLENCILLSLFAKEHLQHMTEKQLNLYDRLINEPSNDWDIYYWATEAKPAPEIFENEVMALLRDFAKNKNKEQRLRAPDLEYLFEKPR
inactive: [1] -0.047 | [2] 0.026 | [3] 0.079 | [4] 0.019 | Nexturastat A 0.076 | vemurafenib 0.028 | [5] -0.024 | [6] -0.06 | givinostat 0.036 | barasertib 0.005 | [7] 0.089 | volasertib 0.093 | [8] -0.081 | epoxomicin -0.057 | [9] 0.053 | [10] 0.06 | [11] -0.004 | rosiglitazone 0.02 | [12] 0.037 | [13] 0.045

RNF14 (UniProt Q9UBS8)
Chain of UniProt Q9UBS8 (Q9UBS8 whole entry, looked up): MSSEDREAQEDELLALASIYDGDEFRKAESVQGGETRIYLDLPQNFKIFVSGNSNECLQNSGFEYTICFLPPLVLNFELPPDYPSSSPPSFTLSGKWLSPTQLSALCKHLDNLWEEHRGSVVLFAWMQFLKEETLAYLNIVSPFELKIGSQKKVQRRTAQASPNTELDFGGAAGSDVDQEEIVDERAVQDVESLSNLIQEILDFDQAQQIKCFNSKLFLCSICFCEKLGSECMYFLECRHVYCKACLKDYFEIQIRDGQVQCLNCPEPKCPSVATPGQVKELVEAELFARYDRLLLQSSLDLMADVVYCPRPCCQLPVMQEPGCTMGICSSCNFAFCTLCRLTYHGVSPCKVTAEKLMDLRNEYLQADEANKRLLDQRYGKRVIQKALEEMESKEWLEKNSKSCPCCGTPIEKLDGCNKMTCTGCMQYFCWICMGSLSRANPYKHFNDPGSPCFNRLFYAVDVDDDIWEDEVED
active: volasertib -0.288
inactive: [1] 0.039 | [2] -0.034 | [3] 0.004 | [4] 0.05 | Nexturastat A -0.04 | vemurafenib 0.026 | [5] 0.04 | [6] 0.029 | givinostat -0.07 | barasertib 0.036 | [7] -0.054 | [8] 0.037 | epoxomicin -0.075 | [9] 0.002 | [10] -0.032 | [11] -0.019 | rosiglitazone 0.032 | [12] -0.049 | [13] -0.025

RPP25L (UniProt Q8N5L8)
Chain of UniProt Q8N5L8 (Q8N5L8 whole entry, looked up): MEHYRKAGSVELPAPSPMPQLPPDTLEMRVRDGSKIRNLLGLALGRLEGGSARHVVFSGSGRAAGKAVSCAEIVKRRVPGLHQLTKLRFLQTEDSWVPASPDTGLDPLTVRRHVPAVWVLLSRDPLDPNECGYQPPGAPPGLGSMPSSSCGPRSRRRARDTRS
inactive: [1] -0.028 | [2] -0.015 | [3] 0.036 | [4] 0.02 | Nexturastat A -0.01 | vemurafenib -0.034 | [5] -0.035 | [6] -0.048 | givinostat -0.073 | barasertib -0.025 | [7] 0.144 | volasertib 0.115 | [8] -0.042 | epoxomicin -0.04 | [9] -0.052 | [10] 0.059 | [11] -0.074 | rosiglitazone -0.093 | [12] 0.061 | [13] 0.058

RARS2 (UniProt Q5T160)
Chain of UniProt Q5T160 (Q5T160 whole entry, looked up): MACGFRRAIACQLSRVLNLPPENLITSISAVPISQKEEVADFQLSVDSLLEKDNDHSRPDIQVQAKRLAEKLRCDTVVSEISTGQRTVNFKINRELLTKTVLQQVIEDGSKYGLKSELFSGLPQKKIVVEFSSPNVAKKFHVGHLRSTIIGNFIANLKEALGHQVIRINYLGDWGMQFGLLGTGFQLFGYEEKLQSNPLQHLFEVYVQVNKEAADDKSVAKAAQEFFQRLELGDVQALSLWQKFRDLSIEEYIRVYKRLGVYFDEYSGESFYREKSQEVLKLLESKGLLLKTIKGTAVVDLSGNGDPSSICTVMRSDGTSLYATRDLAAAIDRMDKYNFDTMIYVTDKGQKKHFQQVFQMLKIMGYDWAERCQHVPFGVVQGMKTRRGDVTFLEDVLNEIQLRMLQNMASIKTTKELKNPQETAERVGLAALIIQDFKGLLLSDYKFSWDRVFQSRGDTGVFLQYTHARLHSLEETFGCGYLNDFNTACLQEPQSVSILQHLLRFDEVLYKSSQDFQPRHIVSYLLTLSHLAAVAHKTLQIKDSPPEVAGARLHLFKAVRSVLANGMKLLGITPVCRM
active: volasertib -0.238
inactive: [1] 0.018 | [2] 0.033 | [3] 0.056 | [4] 0.029 | Nexturastat A -0.027 | vemurafenib 0.019 | [5] 0.05 | [6] -0.014 | givinostat -0.037 | barasertib 0.017 | [7] -0.121 | [8] -0.003 | epoxomicin 0.04 | [9] 0.013 | [10] -0.046 | [11] 0.026 | rosiglitazone 0.019 | [12] -0.065 | [13] -0.143

RTF2 (UniProt Q9BY42)
Chain of UniProt Q9BY42 (Q9BY42 whole entry, looked up): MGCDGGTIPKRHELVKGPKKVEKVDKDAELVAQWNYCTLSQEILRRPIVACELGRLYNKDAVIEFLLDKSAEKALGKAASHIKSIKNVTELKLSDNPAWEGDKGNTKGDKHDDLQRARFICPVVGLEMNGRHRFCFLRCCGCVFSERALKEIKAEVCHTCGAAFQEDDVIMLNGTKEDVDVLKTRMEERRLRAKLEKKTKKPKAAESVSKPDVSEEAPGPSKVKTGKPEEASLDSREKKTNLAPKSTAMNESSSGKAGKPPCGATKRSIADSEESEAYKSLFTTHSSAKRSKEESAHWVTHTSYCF
active: volasertib -0.45
inactive: [1] 0 | [2] -0.028 | [3] 0.019 | [4] 0.04 | Nexturastat A 0.004 | vemurafenib 0.129 | [5] 0.044 | [6] -0.019 | givinostat 0.017 | barasertib 0.072 | [7] -0.18 | [8] 0.003 | epoxomicin 0.118 | [9] -0.049 | [10] 0.012 | [11] 0.005 | rosiglitazone -0.055 | [12] -0.017 | [13] 0.161
